Experimental data as given in PubChem BioAssay (EPA / NIEHS).
Records with an inconclusive call do not appear. Some compounds were tested as several samples or in several runs, with calls that do not always agree. Active and inactive are the calls of the source. Rule for the calls, unless noted: active = hit-call score of the fitted dose curve at least 0.9, where 1 is the maximum; inactive = score below 0.9.

Key:
[1] = read-out: solute carrier (SLCO1B1), SLCO1B1 (gene 10599); assay: LTEA_HepaRG_SLCO1B1: Life Technologies and Expression Analysis (LTEA) Assay for solute carrier (SLCO1B1) using HepaRG (AID 2283530); conditions: mRNA level, 48 h; actives raise or lower the signal
Method in brief: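 SLCO1B1 transcript read by qRT-PCR (Fluidigm arrays), normalized to three housekeeping genes, after 48 h chemical exposure of HepaRG cells; bidirectional concentration-response fitting versus 0.5% DMSO baseline. Eight-point half-log series, maximum 100 uM.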

[2] = read-out: sulfotransferase 2A1 (SULT2A1), SULT2A1 (gene 6822); assay: LTEA_HepaRG_SULT2A1: Life Technologies and Expression Analysis (LTEA) Assay for sulfotransferase 2A1 (SULT2A1) using HepaRG (AID 2283531); conditions: mRNA level, 48 h; actives raise or lower the signal
Method in brief: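 HepaRG, 48 h chemical exposure, 8-pt half-log curve from 100 uM in 0.5% DMSO, duplicates. Readout: TaqMan qRT-PCR of SULT2A1 mRNA, housekeeping-normalized. Bidirectional fit vs DMSO baseline.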

[3] = read-out: Transforming Growth Factor (TGFB1), TGFB1 (gene 7040); assay: LTEA_HepaRG_TGFB1: Life Technologies and Expression Analysis (LTEA) Assay for Transforming Growth Factor (TGFB1) Transporter using HepaRG (AID 2283533); conditions: mRNA level, 48 h; actives raise or lower the signal
Method in brief: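 qRT-PCR readout of TGFB1 transcript in HepaRG lysates, normalized to three housekeeping genes; gain or loss of signal fitted relative to 0.5% DMSO vehicle. Exposure: 48 h, 8-point curve from 100 uM, duplicate wells.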

TIMP1, TIMP1 (gene 7076) = assay: LTEA_HepaRG_TIMP1: Life Technologies and Expression Analysis (LTEA) Assay for TIMP1 using HepaRG (AID 2283534); conditions: mRNA level, 48 h; actives raise or lower the signal
Method in brief: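 HepaRG, 48 h exposure, 8-pt half-log series from 100 uM in 0.5% DMSO, duplicates; TIMP1 transcript by Fluidigm qRT-PCR, housekeeping-normalized; bidirectional curve fit vs DMSO baseline.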

[4] = read-out: Tumor necrosis factor receptor 1 (TNFRSF1A), TNFRSF1A (gene 7132); assay: LTEA_HepaRG_TNFRSF1A: Life Technologies and Expression Analysis (LTEA) Assay for Tumor necrosis factor receptor 1 (TNFRSF1A) using HepaRG (AID 2283535); conditions: mRNA level, 48 h; actives raise or lower the signal
Method in brief: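 HepaRG, 48 h plating then 48 h chemical exposure, serum-free induction media; 8-pt CRC from 100 uM, half-log, 0.5% DMSO vehicle, duplicates. Readout: TaqMan qRT-PCR (Fluidigm), housekeeping-gene normalized; bidirectional fit vs DMSO.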

[5] = read-out: Thyroid Hormone Responsive (THRSP), THRSP (gene 7069); assay: LTEA_HepaRG_THRSP: Life Technologies and Expression Analysis (LTEA) Assay for Thyroid Hormone Responsive (THRSP) using HepaRG (AID 2283536); conditions: mRNA level, 48 h; actives raise or lower the signal
Method in brief: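 THRSP transcript quantified by Fluidigm qRT-PCR against three housekeeping genes after 48 h chemical exposure of HepaRG cells in serum-free induction medium; eight-point half-log series, top 100 uM, 0.5% DMSO vehicle, duplicate wells.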

[6] = read-out: Cellular tumor antigen p53 (Homo sapiens) (UniProt P04637); assay: LTEA_HepaRG_TP53: Life Technologies and Expression Analysis (LTEA) Assay for Tumor Protein P53 (TP53) using HepaRG (AID 2283537); conditions: mRNA level, 48 h; actives raise or lower the signal
Method in brief: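 TP53 transcript measured by qRT-PCR, normalized to three housekeeping genes, after 48 h treatment of human HepaRG cultures with chemicals from 100 uM downward in half-log steps (0.5% DMSO vehicle, serum-free induction medium). Up- or down-regulation fitted against DMSO.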

[7] = read-out: UDP glucuronosyltransferase (UGT1A1), UGT1A1 (gene 54658); assay: LTEA_HepaRG_UGT1A1: Life Technologies and Expression Analysis (LTEA) Assay for UDP glucuronosyltransferase (UGT1A1) using HepaRG (AID 2283538); conditions: mRNA level, 48 h; actives raise or lower the signal
Method in brief: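 mRNA induction or loss of UGT1A1, by TaqMan qRT-PCR, in duplicate HepaRG wells after 48 h exposure to half-log dilutions topping at 100 uM; DMSO (0.5%) served as baseline.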

[8] = read-out: UDP glucuronosyltransferase (UGT1A6), UGT1A6 (gene 54578); assay: LTEA_HepaRG_UGT1A6: Life Technologies and Expression Analysis (LTEA) Assay for UDP glucuronosyltransferase (UGT1A6) using HepaRG (AID 2283539); conditions: mRNA level, 48 h; actives raise or lower the signal
Method in brief: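 qRT-PCR readout of UGT1A6 mRNA (normalized to ACTB/GAPDH/POLR2A) in differentiated HepaRG cells after 48 h chemical exposure; 8 concentrations, top 100 uM, half-log steps, 0.5% DMSO. Bidirectional curve fit relative to DMSO baseline.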

[9] = read-out: X-box binding protein 1 (XBP1), XBP1 (gene 7494); assay: LTEA_HepaRG_XBP1: Life Technologies and Expression Analysis (LTEA) Assay for X-box binding protein 1 (XBP1) using HepaRG (AID 2283540); conditions: mRNA level, 48 h; actives raise or lower the signal
Method in brief: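 HepaRG, 48 h exposure, 8-pt half-log CRC top 100 uM, 0.5% DMSO vehicle, duplicates. Readout: TaqMan qRT-PCR of XBP1 mRNA, housekeeping-normalised (ACTB/GAPDH/POLR2A); bidirectional fit vs DMSO baseline.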

[10] = LTEA_HepaRG_LDH_cytotoxicity: Cytotoxicity Assessment in the Life Technologies and Expression Analysis (LTEA) Assay (AID 2283563; active = hit-call score of the fitted dose curve at least 0.9, where 1 is the maximum;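 for AC50: LDH activity released into spent culture medium as a marker of cell death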)
Method in brief: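 HepaRG (human liver line), 48 h exposure, 8-pt half-log series from 100 uM, 0.5% DMSO vehicle, duplicates. Read-out: LDH in spent medium. Positive-direction fit vs DMSO baseline.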

[11] = TOX21_p53_BLA_p3_viability: Viability Assessment in the Tox21 HCT-116 p53 Agonism Beta-lactamase Assay, Phase 3 (AID 2283593; active = hit-call score of the fitted dose curve at least 0.9, where 1 is the maximum;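 note: cells exposed to compound for 16 h before reading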)
Method in brief: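 Cellular ATP was quantified by CellTiter-Glo luminescence, read after 30 min at room temperature. Beforehand, HCT116 cells (4000/well) received compound 5 h post-seeding, 217-fold diluted from DMSO, then incubated 16 h at 37C.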

[12] = TOX21_p53_BLA_p4_viability: Viability Assessment in the Tox21 HCT-116 p53 Agonism Beta-lactamase Assay, Phase 4 (AID 2283597; active = hit-call score of the fitted dose curve at least 0.9, where 1 is the maximum;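 note: hits lower the luminescence signal meaning cytotoxicity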)
Method in brief: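 ATP content by CellTiter-Glo luminescence, 30 min RT, read after the beta-lactamase ratio step. Cells: HCT116, 4000/well, compound added after 5 h, exposure 16 h at 37C. Signal loss = reduced viability.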

[13] = molecular target: Cellular tumor antigen p53 (Homo sapiens) (UniProt P04637); assay: TOX21_p53_BLA_p5_ratio: Tox21 HCT-116 p53 Agonism Beta-lactamase Assay, Ratio, Phase 5 (AID 2283599; active = hit-call score of the fitted dose curve at least 0.9, where 1 is the maximum)
Chain of Cellular tumor antigen p53 (Homo sapiens) (P04637 whole entry, looked up): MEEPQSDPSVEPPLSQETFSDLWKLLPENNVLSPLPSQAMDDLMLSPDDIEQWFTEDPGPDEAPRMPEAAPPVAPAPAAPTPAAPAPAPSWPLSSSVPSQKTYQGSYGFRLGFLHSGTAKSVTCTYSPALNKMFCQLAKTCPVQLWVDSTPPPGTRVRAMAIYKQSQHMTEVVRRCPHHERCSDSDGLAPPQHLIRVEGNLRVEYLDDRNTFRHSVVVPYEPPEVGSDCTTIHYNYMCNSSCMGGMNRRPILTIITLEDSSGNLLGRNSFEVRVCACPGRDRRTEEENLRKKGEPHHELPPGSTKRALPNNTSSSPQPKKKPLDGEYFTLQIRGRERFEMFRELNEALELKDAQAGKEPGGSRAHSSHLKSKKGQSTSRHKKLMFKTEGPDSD
Method in brief: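 Beta-lactamase reporter ratio (blue 460 nm over green 530 nm, 405 nm excitation) after 2 h CCF4-AM loading, in HCT-116 cells exposed 16 h at 37 C to compounds pinned at 217-fold dilution. Increases relative to DMSO baseline scored.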

[14] = TOX21_p53_BLA_p5_viability: Viability Assessment in the Tox21 HCT-116 p53 Agonism Beta-lactamase Assay, Phase 5 (AID 2283600; active = hit-call score of the fitted dose curve at least 0.9, where 1 is the maximum)
Method in brief: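 ATP luminescence (CellTiter-Glo, 30 min, RT) served as the viability read-out, with loss of signal indicating cytotoxicity. Compounds in DMSO were pinned at a 217-fold dilution onto 4000 cells/well and incubated 16 h, 37C.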

[15] = TOX21_p53_BLA_p2_viability: Viability Assessment in the Tox21 HCT-116 p53 Agonism Beta-lactamase Assay, Phase 2 (AID 2283591; active = hit-call score of the fitted dose curve at least 0.9, where 1 is the maximum;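 note: actives lower the ATP signal meaning cytotoxicity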)
Method in brief: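 Cytotoxicity readout: CellTiter-Glo ATP luminescence, 30 min at room temperature, after the beta-lactamase read. Cells were HCT116 exposed 16 h at 37C to compounds pin-transferred at 217-fold dilution from DMSO stocks.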

[16] = molecular target: Cellular tumor antigen p53 (Homo sapiens) (UniProt P04637); assay: TOX21_p53_BLA_p2_ratio: Tox21 HCT-116 p53 Agonism Beta-lactamase Assay, Ratio, Phase 2 (AID 2283592; active = hit-call score of the fitted dose curve at least 0.9, where 1 is the maximum)
Method in brief: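 Readout: blue/green (460/530 nm) FRET emission ratio after 2 h CCF4-AM loading at room temperature, excitation 405 nm. HCT116 p53 bla cells, 16 h compound exposure at 37C, 5% CO2; agonist direction fitted against DMSO baseline.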

[17] = molecular target: Cellular tumor antigen p53 (Homo sapiens) (UniProt P04637); assay: TOX21_p53_BLA_p3_ratio: Tox21 HCT-116 p53 Agonism Beta-lactamase Assay, Ratio, Phase 3 (AID 2283596; active = hit-call score of the fitted dose curve at least 0.9, where 1 is the maximum)
Method in brief: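 Cells were seeded at 4000/well, rested 5 h at 37C, then dosed with DMSO compound solutions (217-fold dilution) for 16 h. CCF4-AM substrate was loaded for 2 h at room temperature, and the 460/530 nm emission ratio was fitted for gain of signal versus DMSO.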

Measured: AC50

CCOc1nc(C(Cl)(Cl)Cl)ns1
active: [1] 1.88 µM | [3] 0.687 µM | [5] 1.06 µM | [6] 1.01 µM | [9] 0.83 µM
not listed: [15] | [16] | [17]
inactive: all other assays above

CO/N=C(/C1=NOCCO1)c1ccccc1Oc1ncnc(Oc2ccccc2Cl)c1F
active: [1] 31.1 µM | [2] 33.9 µM | TIMP1, TIMP1 (gene 7076) 50 µM | [5] 27.1 µM | [6] 27.1 µM | [7] 35.8 µM | [8] 50 µM | [10] 33 µM | [16] 3.05 µM
inactive: [3] | [4] | [9] | [15] | [11] | [17] | [12] | [13] | [14]

CCN(CC)c1nc(C)cc(OP(=S)(OC)OC)n1
active: [7] 12.8 µM | [8] 3.58 µM
not listed: [11] | [14] | [16]
inactive: all other assays above

CCOc1cc(C(C)(C)C)ccc1C1COC(c2c(F)cccc2F)=N1 (stereo unspecified)
inactive: [1] | [3] | TIMP1, TIMP1 (gene 7076) | [4] | [5] | [8] | [9] | [10]
active: [2] 8.25 µM | [7] 8.48 µM

Cc1c(COC(=O)[C@@H]2[C@H](/C=C(\Cl)C(F)(F)F)C2(C)C)cccc1-c1ccccc1
inactive: [1] | [2] | [3] | TIMP1, TIMP1 (gene 7076) | [4] | [5] | [6] | [8] | [9] | [10] | [15] | [11] | [17] | [12] | [13] | [14]
active: [7] 11.7 µM | [11] 25.8 µM
